The text below walks through data of PubChem BioAssay (Tox21).

Each structure is given as a SMILES string. Values joined by “and” are separate entries in the source; they are usually repeats but may differ in a detail not shown here. Identical values can stand only once. Results filed as inconclusive are left out. Some structures have more than one record in an assay (separate samples or runs), and their calls can disagree. Active and inactive are the calls of the source. Unless noted, calls come from the whole dose curve; as a rule, active = well fitted curve in the direction sought with a large enough effect in the repeat runs; inconclusive = weak or mixed curves; inactive = no such curve, though single readings can be large; an effect the other way counts as inactive or inconclusive.

A short description of assay [1]: qHTS assay to identify small molecule agonists of H2AX (AID 1224845; active = well fitted activation curve with a large enough effect in the signal ratio in the repeat runs, not every such curve was filed as active; the % refers to the signal ratio; note: potency is the fitted concentration of half-maximal effect). The method, boiled down:
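Wild-type CHO-K1 cells plated overnight, then exposed 3 hr at 37C to compounds at 15 concentrations (0.76% DMSO). Lysed, then HTRF anti-pH2AX(S139)-cryptate/anti-H2AX-d2 detection after 24 hr at room temperature; emissions 665 and 620 nm.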

Assay [2] is described as follows: qHTS assay to identify small molecule agonists of H2AX - cell viability counter screen (AID 1224847; calls by dose curve; note: nearly all actives have a fitted effect of over 30% in size; note: potency is the fitted concentration of half-maximal effect; for activity change, negative = cytotoxicity: top concentration of the series differs between compounds). An outline of the steps:
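After overnight plating of 1000 CHO-K1 cells per well, a 15-concentration compound series was applied for 3 hr at 37C. Luminescence from CellTiter-Glo, read following 30 min at room temperature, reflected cell viability.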
Background: In qHTS, concentration-response curves come from the screen itself.

Assay [3] in a line: qHTS assay to identify small molecule agonists of the estrogen related receptor (ERR) signaling pathway from Tox21 library (AID 1224849; calls by dose curve; note: nearly all actives have a fitted effect of over 15% in size). The note with it: ERR reporter cell line, ONE-Glo luciferase, 18 h. An outline of the steps:
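Luminescent agonist read-out (One-Glo, 30-minute room-temperature incubation) following 18-hour compound treatment at 37 C of the ERR cell line, which had been plated 6 hours before dosing.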

Assay [4] is described as follows: qHTS RealTime-Glo MT Cell Viability Assay in HepG2 cells - 24 hour (AID 1224867). Note: nearly all actives have a fitted effect of over 50% in size. Note: potency is the fitted concentration of half-maximal effect. The method, boiled down: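 Real-time, nonlytic viability: 600 HepG2 cells/well mixed with NanoLuc enzyme plus prosubstrate; 5 h settle, compound (DMSO) added by pintool; luminescence monitored over 40 h at 37 C.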
Assay [5] is described as follows: qHTS RealTime-Glo MT Cell Viability Assay in HEK293 cells - 32 hour (AID 1224868). For activity change, negative = cytotoxic: top concentration of the series differs between compounds. Note: nearly all actives have a fitted effect of over 50% in size. Note: potency is the fitted concentration of half-maximal effect. The method, boiled down:
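Cells + reagent dispensed (600 cells/well, HEK293) → 5 h at 37 C/5% CO2 → 23 nL compound in DMSO pinned → 40 h at 37 C → luminescence read at 0, 8, 16, 24, 32, 40 h.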

The nature of assay [6]: A CellTox Green Cytotoxicity Assay to monitor cytotoxicity in HEK293 cells - 0 hour (AID 1224869). Note: nearly all actives have a fitted effect of over 50% in size. The method, boiled down: (§1)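 Fluorescence from a DNA-binding dye excluded by viable cells was measured repeatedly in the same HEK293 wells (600 cells/well) during continuous compound exposure at 37 C. Each assay gives one read point: 0, 8, 16, 24, 32 or 40 h.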
Assay [7] is described as follows: qHTS RealTime-Glo MT Cell Viability Assay in HepG2 cells - 40 hour (AID 1224870). Note: nearly all actives have a fitted effect of over 50% in size. Note: potency is the fitted concentration of half-maximal effect. An outline of the steps:
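HepG2 cells mixed with RealTime-Glo MT reagents (NanoLuc plus cell-permeant prosubstrate) were seeded at 600 cells/well, incubated 5 h at 37 C/5% CO2, then pinned with compounds in DMSO; nonlytic luminescence tracked viability during 40 h treatment.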

The nature of assay [8]: A CellTox Green Cytotoxicity Assay to monitor cytotoxicity in HEK293 cells - 40 hour (AID 1224871). Note: nearly all actives have a fitted effect of over 45% in size. Note: potency is the fitted concentration of half-maximal effect. An outline of the steps: as §1
Assay [9] can be described thus: qHTS assay to identify small molecule antagonists of the estrogen related receptor (ERR) signaling pathway from Tox21 library (AID 1224848). Note: nearly all actives have a fitted effect of over 50% in size. Note: potency is the fitted concentration of half-maximal effect. An outline of the steps:
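Tox21 10K compounds in DMSO tested for ERR pathway antagonism in NTP's ERR cell line; 18 h, 37 C exposure; ONE-Glo luminescence.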
% is set by controls: 0 for no effect and ±100 for the full control effect.

Take `NC(Cc1ccc(Cl)cc1)C(=O)O` (configuration not stated): the activation (H2AX phosphorylation) in [1] was -0.212% [at 0.582 µM] (inactive). The activity change, negative = cytotoxicity in assay [2] is -0.321% [at 0.582 µM] (inactive); in assay [4], 0.0518% [at 0.29 µM] (inactive). Also, in [3] (at 0.349 µM (top of the series)), the activity change, positive = activation is -8.03% (inactive). Further, the activity change, negative = cytotoxic in assay [5] is 11.7% [at 0.29 µM] (inactive); in assay [7] it was 0.881% [at 0.29 µM] (inactive). The cytotoxicity in assay [6] was -2.12% [at 0.29 µM] (inactive). In addition, the cytotoxicity increase in assay [8] was -8.99% [at 0.29 µM] (inactive).
In the case of `c1ccc2c(c1)CCCC2C1=NCCN1` (configuration not stated), the Potency result in assay [1], in assay [2], in [4], in [5], in [6] and in [7] was “inactive” each time. Moreover, in assay [8], the Potency entry was “inactive”.
In the case of `CCCC(=O)c1ccccc1`, the Potency entry in assay [1], in assay [2], in [4], in assay [5], in assay [6] and in [7] was “inactive” in each case. In addition, the Potency entry in assay [8] is “inactive”. Moreover, the activity change, positive = activation in [3] (at 92.4 µM (top of the series)) was 1.85% (inactive).
For `CCCN[C@H]1CCc2nc(N)sc2C1`, the Potency entry in [1], in assay [2], in assay [4], in [5], in assay [6] and in [7] was “inactive” in each case. In [8], the Potency result was “inactive”.
As to `Cc1occc(=O)c1OC(=O)C(C)C`, the Potency result in [1], in assay [2], in [4], in assay [5], in [6] and in [7] was “inactive” each time. Moreover, the Potency result in assay [8] was “inactive”. Besides, the activity change, positive = activation in assay [3] (at 92.4 µM (top of the series)) was 1.53% (inactive).
As for `Cc1cccc([N+](=O)[O-])c1C(=O)O`, the Potency entry in assay [1], in assay [2], in assay [4], in [5], in assay [6] and in assay [7] was “inactive” in each case. Also, in assay [8], the Potency entry is “inactive”. In addition, the activity change, positive = activation in assay [3] (at 92.4 µM (top of the series)) was 4.9% (inactive).
For `CCCCCCCCCCCCc1ccccc1O`, the Potency is 55.9 µM (active) and 40.1 µM (active) in [1]; 55.9 µM (active) and 40.1 µM (active) in assay [2]; “inactive and 38.9 µM (active)” in assay [4]; 48.3 µM (active) and 49 µM (active) in assay [5]; “inactive and 49 µM (active)” in assay [7]; 43.1 µM (active) and 34.7 µM (active) in assay [8]. Besides, the Potency result in assay [6] is “inactive”.
Take `Cc1cccc(O)c1C`: the Potency result in assay [1], in [9], in assay [4], in assay [5], in assay [6] and in assay [7] was “inactive” each time. For the same molecule, in [8], the Potency result was “inactive”. Further, in assay [3] (at 92.4 µM (top of the series)), the activity change, positive = activation is 0.54% (inactive) and 10.2% (inactive).
Turning to `O=C(Nc1ccccc1SSc1ccccc1NC(=O)c1ccccc1)c1ccccc1`, the Potency in assay [1] was 18 µM (active); in assay [9] it was 24.5 µM (active) and 43.3 µM (active); in [4], “inactive and 49 µM (active)”. Besides, in assay [3] (at 92.4 µM (top of the series)), the activity change, positive = activation was -71.7% (inactive) and -62.7% (inactive). The Potency result in assay [6] and in assay [7] was “inactive” in each case.
`NC12CC3CC(CC(C3)C1)C2`: the Potency result in assay [1], in [2], in assay [4], in assay [5], in [6] and in assay [7] was “inactive” throughout. Also, in assay [8], the Potency entry was “inactive”.
Regarding `O=C(O)CCc1ccccc1`, the Potency entry in assay [1], in [2], in assay [4], in assay [5], in assay [6] and in assay [7] was “inactive” in each case. Moreover, the Potency entry in assay [8] is “inactive”. Also, the activity change, positive = activation in assay [3] (at 92.4 µM (top of the series)) was 0.886% (inactive).
